Screens: PubChem, National Center for Advancing Translational Sciences (NCATS)
Most compounds without a hit are left out; they make up all but 3.6% or so of the library.
B2AR arrestin ag – qHTS assay of beta-arrestin-biased ligands of beta2-adrenergic receptor: NCGC Sytravon Library Screen. 44,000 tested, under 10 active. HTLA Tango cells, beta-arrestin recruitment, luciferase luminescence, 18 h. AID 1347077, 2019. Potency, µM (highest dose often 46.1 µM), hits mostly activators;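 note: potency is the fitted concentration of half-maximal effect; 0% = DMSO and full agonism = EC100 isoproterenol or metaproterenol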
Target sequence (P07550 whole entry, looked up): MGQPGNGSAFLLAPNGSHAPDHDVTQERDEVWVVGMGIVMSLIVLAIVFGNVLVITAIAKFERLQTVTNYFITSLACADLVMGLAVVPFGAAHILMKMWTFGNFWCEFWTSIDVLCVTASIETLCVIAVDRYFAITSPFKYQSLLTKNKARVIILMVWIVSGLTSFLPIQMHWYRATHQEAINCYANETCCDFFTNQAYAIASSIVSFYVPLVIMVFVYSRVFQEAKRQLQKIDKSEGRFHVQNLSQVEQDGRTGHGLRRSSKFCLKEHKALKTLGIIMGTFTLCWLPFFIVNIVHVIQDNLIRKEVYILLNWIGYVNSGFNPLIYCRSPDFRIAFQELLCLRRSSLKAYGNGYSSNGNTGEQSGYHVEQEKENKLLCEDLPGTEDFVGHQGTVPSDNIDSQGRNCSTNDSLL
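Ligand-induced beta-arrestin recruitment to recombinant beta2-AR is measured via a tTA-driven luciferase reporter in Tango cells after 18 hr compound exposure at 37 degrees C. Concentrations span up to 46 microM.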
GALK inh – qHTS Assay for Inhibitors of Human Galactokinase (GALK): NCGC Sytravon Library Screen; AID 1347072, 2019; recombinant GALK, Kinase-Glo ATP luminescence, 1 h; 44,000 tested, under 10 active; Potency, µM (top dose mostly 57.5 µM), for inactives: at the highest dose activity, negative = inhibition, usual class: inhibitors; P51570;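 note: plate controls were full GALK reaction for no effect and reaction lacking GALK for full effect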
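Human GALK (5 nM) was incubated with 35 uM ATP and 100 uM galactose in 20 mM HEPES pH 8.0 with MgCl2, NaCl, DTT and BSA for 1 h at room temperature. Remaining ATP was measured by Kinase-Glo Plus luminescence.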
GALC G270D up – A Novel Cell-Based Assay to Identify Small Molecules for B -Galactocerebrosidase; P54803; 145M-Twi-hGALC-G270D cells (Twitcher mouse brain line with human GALC G270D), HMU-beta-Gal fluorescence, 48 h; Potency, µM (top dose mostly 57.5 µM), actives largely listed as activators; 45,000 tested, 0.1% active; AID 1159614, 2016; note: potency is the fitted concentration of half-maximal effect; 0% is about no effect; nearly all actives have a fitted effect of over 65% in size
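Brain-derived Twitcher mouse 145M-Twi cells stably expressing human GALC-G270D or wild-type GALC, treated live, then residual GALC activity read by fluorescence of HMU-b-Gal substrate (0.1 mM final) in citrate-phosphate buffer pH 5.2 with sodium taurocholate. Signal increase indicates enhancement.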
GPR32 ag – qHTS for Agonists of Human Resolvin D1 Receptor DRV1. 48,000 tested, 2.5% active. activation, % at 76.9 µM. AID 1346428, 2018. CHO-K1 GPR32 beta-arrestin PathHunter luminescence, 90 min; zero percent set by DMSO-only wells. Probable G-protein coupled receptor 32 (Homo sapiens), O75388;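 active = activation of at least 60% and not above a set upper limit, about 1 call in 100 departs from these limits; inconclusive = activation of 40% to 60%, or above that upper limit; inactive = activation under 40%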; note: 0% is about no effect
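Step 1: seed CHO-K1 GPR32 beta-arrestin cells, 2,500/well, overnight at 37 °C. Step 2: add compounds, 90 min at 37 °C. Step 3: detection reagent, 1 h ambient, then luminescence.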
NTMT1 inhibitor – Primary qHTS for Inhibitors of N-terminal methyltransferase 1 (NTMT1): MTaseGlo Assay; NTMT1 MTase-Glo SAH luminescence, purified enzyme; Potency, µM (top dose mostly 114 µM), inactives show at the top dose activity change, negative = inhibition, most hits filed as inhibitors; 59,000 tested, 2.5% active; N-terminal Xaa-Pro-Lys N-methyltransferase 1 (Homo sapiens), Q9BV86;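 note: potency is the fitted concentration of half-maximal effect; plate controls were DMSO vehicle for no effect and no enzyme for full effect; nearly all actives have a fitted effect of over 65% in size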
* marks the source's active call; other numbers are inactive results; i = inactive; ? = inconclusive; · = not tested or not shown; [ ] = another dose, or the depositor's remark. Unless noted, calls come from the whole dose curve; as a rule, active = well fitted curve in the direction sought with a large enough effect; inconclusive = small, poorly fitted or top-dose-only effect, or another doubt; inactive = no such curve, though single readings can be large; an effect the other way counts as inactive or inconclusive.

SMILES	B2AR arrestin ag	GALK inh	GALC G270D up	GPR32 ag	NTMT1 inhibitor
CN(C/C=C/C#CC(C)(C)C)Cc1cccc2ccccc12	·	·	i	95.0*	20.3%[57.5 µM]
Cc1ccc(-c2cc3nccc(-c4cc([N+](=O)[O-])ccc4O)n3n2)cc1	i	-1.0%	i	-42.8	?
O=C(Nc1ncc(Cc2ccc(C(F)(F)F)cc2)s1)c1ccc(-c2cccnc2)o1	·	·	·	·	-7.0%
CC(C)C(=O)OCc1cc(=O)n2nc(C3CCCCC3)sc2n1	i	0.9%	i	-8.9	-0.6%
O=C(O)c1ccc(O)c2ncc(N3CCCC3)cc12	·	·	·	·	1.5%
CCCCCN=C(N)NN=Cc1c[nH]c2ccc(OC)cc12	·	·	·	·	9.7%[57.5 µM]
Cc1ccc(OCCn2c(CCNCC3CCCCC3)nc3ccccc32)cc1	·	·	·	·	-9.2%[57.5 µM]
CC(=O)Oc1ccc2c(c1)CC[C@@H]1[C@@H]2CC[C@]2(C)[C@@H](O)CC[C@@H]12	·	·	i	?	25.1µM*
O=C(Nc1nnc(S(=O)(=O)N2CCCC2)s1)c1ccc(F)cc1	i	-11.3%	i	64.0*	9.2%
CC(C)CC(=O)OCc1cc(=O)n2nc(C3CCCCC3)sc2n1	i	-0.7%	i	70.8*	4.5%
O=C(Nc1cccc(Nc2cc(Nc3cccc(C(F)(F)F)c3)ncn2)c1)C1CC1	·	·	·	·	10µM*
Cc1ccc(NS(=O)(=O)c2ccc3[nH]c4c(c3c2)CCCC4)cc1N(C)C	i	1.7%	i	91.7*	1.5%
COc1ccc(Cn2c(CO)cnc2SCc2ccc(F)cc2)cc1	i	-0.8%	i	?	89.1µM*
Cc1cc(O)c(-c2ccnc3cc(-c4ccccc4)nn23)cc1Cl	i	-2.4%	i	89.7*	?
Cc1csc(CNc2ncnc3ccc(-c4ccc5c(ccn5C)c4)cc23)c1	·	·	·	·	-3.1%
CNc1oc(-c2cccc3c2OC(F)(F)O3)nc1C#N	·	·	·	·	1.8%
Cc1nnc(NC(=O)c2nc(S(=O)(=O)Cc3ccccc3)ncc2Cl)s1	i	-2.2%	i	81.0*	5.9%
COc1cc(OC)c(/C=C2/C(=O)Nc3ccccc32)c(OC)c1	·	·	·	2.2	·
Cc1cc(NC(=O)c2ccc(NC(=O)Cc3ccc(Cl)c(Cl)c3)cc2)no1	·	·	·	·	9.4%
N[C@H]1CCN(c2cnc3c(O)ccc(C(=O)O)c3c2)C1	·	·	·	·	-4.4%
Cc1ccc(S(=O)(=O)Nc2cnccc2C(=O)NCc2ccccc2)cc1	·	·	·	·	1.8%[57.5 µM]
CCN(c1ccccc1)c1nnc(NC(=O)Nc2cccc(C(F)(F)F)c2)s1	i	-0.8%	i	5.4	8.0%
COc1ccc(NS(=O)(=O)c2ccc3[nH]c4c(c3c2)CCCCC4)cc1	i	-0.7%	i	73.6*	?
CC1CCN(S(=O)(=O)c2nnc(NC(=O)c3cccc(Br)c3)s2)CC1	i	2.9%	i	72.7*	34.5%
COc1ccc(CNC(=O)c2nc(Cn3nc(C)c(Br)c3C)no2)cc1OC	i	7.2%	i	42.5	89.1µM*
SMILES	B2AR arrestin ag	GALK inh	GALC G270D up	GPR32 ag	NTMT1 inhibitor
CCc1nonc1NC(=O)c1oc2ccccc2c1C	i	-6.8%	i	65.5*	2.8%
CC(=O)Nc1ccc2nc(SCCOc3ccccc3Cl)sc2c1	i	1.2%	i	69.4*	22.5%
Cc1ccc(Cl)cc1NS(=O)(=O)c1ccc2c(c1)NC(=O)CCS2	i	2.4%	i	93.9*	21.4%
Clc1ccc(CSc2nc3ncc(Br)cc3[nH]2)cc1Cl	·	·	·	·	7.9%
OCc1cnc(SCc2ccccc2F)n1Cc1ccc(F)cc1	i	-2.3%	i	93.9*	-8.0%
CC(C)(C)N=Cc1c(-c2ccccc2)no[n+]1[O-]	·	·	·	·	6.5%
COc1ccccc1-c1cc(C(=O)Nc2c(C)nn(Cc3ccc(Cl)cc3)c2C)no1	i	-0.2%	·	72.3*	·
